Measurements taken from PubChem BioAssay (NCI).
This is part of a sample that, as a whole, favours compounds with a hit. Of some 83,000 tested, about 20% had one in any assay.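 In brief: 96-well plates, 48 h treatment, single concentration, percent growth endpoint.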 Values without a mark were called inactive. Active and inactive are the calls of the source. The calls were made as follows: active = growth percent below 10; inactive = the rest.

Key:
Experiment in all cases: NCI-60 one-dose screen, 48 h (100 = growth as untreated, 0 = no growth, -100 = all killed)
NCI-H322M lung = conditions: 10 µM unless noted
HOP-92 NSCLC = conditions: 10 µM unless noted
A549/ATCC NSCLC = conditions: 10 µM unless noted
K-562 leukemia = conditions: 10 µM unless noted
SNB-19 CNS = conditions: 10 µM unless noted
LOX IMVI melanoma = conditions: 10 µM unless noted
SK-MEL-28 melanoma = conditions: 10 µM unless noted
SN12C renal = conditions: 10 µM unless noted
CAKI-1 renal = conditions: 10 µM unless noted
SR leukemia = conditions: 10 µM
RPMI-8226 leukemia = conditions: 10 µM unless noted
OVCAR-4 ovarian = conditions: 10 µM unless noted
IGROV1 ovarian = conditions: 10 µM
BT-549 breast = conditions: 10 µM
HOP-62 NSCLC = conditions: 10 µM unless noted
NCI-H522 lung = conditions: 10 µM unless noted
EKVX NSCLC = conditions: 10 µM unless noted
CCRF-CEM leukemia = conditions: 10 µM unless noted
HS 578T breast = conditions: 10 µM unless noted

| Compound | growth (NCI-H322M lung) [%] | growth (HOP-92 NSCLC) [%] | growth (A549/ATCC NSCLC) [%] | growth (K-562 leukemia) [%] | growth (SNB-19 CNS) [%] | growth (LOX IMVI melanoma) | growth (SK-MEL-28 melanoma) [%] | growth (SN12C renal) [%] | growth (CAKI-1 renal) | growth (SR leukemia) | growth (RPMI-8226 leukemia) [%] | growth (OVCAR-4 ovarian) [%] | growth (IGROV1 ovarian) | growth (BT-549 breast) [%] | growth (HOP-62 NSCLC) [%] | growth (NCI-H522 lung) | growth (EKVX NSCLC) [%] | growth (CCRF-CEM leukemia) | growth (HS 578T breast) [%] |
| --- | --- | --- | --- | --- | --- | --- | --- | --- | --- | --- | --- | --- | --- | --- | --- | --- | --- | --- | --- |
| O=[N+]([O-])c1ccc2cnn(CSP(=S)(c3ccccc3)c3ccccc3)c2c1 | 92.9 | 65.7 | 73.3 | 19 | 88.6 | 65% | 74.1 | 69.9 | 81.5% | 9.77% (active) | 52.3 | 73.1 | 67.5% | 69.7 | – | – | – | – | – |
| C=CCC1(CC)C(=O)NC(=S)NC1=O | – | 80.6 | 102 | 95.5 | 97.1 | 97.2% | 116 | 93.4 | 96.8% | 96.7% | 103 | 110 | 107% | 106 | 97.9 | 93.5% | 105 | 100% | 102 |
| N#CC1=C(N)Oc2cc3c(cc2C1c1cccs1)OCO3 (configuration not stated) | 40.5 | – | 36.8 | – | 43.2 | 37.2% | 37.9 | 52.7 | 43.4% | 16.2% | 24.9 | 52.8 | 35.3% | 44.6 | – | -26% (active) | 53.7 | – | 24.6 |
| N#CC1c2ccccc2C=CN1C(=O)c1ccc(N(CCCl)CCCl)cc1 (configuration not stated) | – | 81 | 79 | 65.8 | 82.4 | 90.4% | 94.6 | – | 69.1% | 86.6% | 69.2 | 96.7 | 98.2% | – | 91.1 | 69% | 86.8 | 87% | 99.5 |
| N#[N+]c1cnc([O-])[nH]c1=O | 98.9 | – | – | 76 | 97.8 | 85.2% | 104 | – | 94.3% | 64.8% | 60.2 | 100 | – | 114 | – | 14.4% | 114 | – | 83.5 |
| O=C(c1cccs1)C1NO[N+]([O-])=C1c1cccs1 (configuration not stated) | 110 | – | 86.9 | 37.4 | 103 | -100% (active) | – | 73.4 | -62.9% (active) | 22.4% | – | – | 7.37% (active) | – | – | -92.1% (active) | 102 | -40.3% (active) | 83 |
| COc1ccc(NP2(=O)OCC(C)(N)CO2)cc1 (configuration not stated) | – | – | 93.6 | 88.9 | 105 | 89.4% | 114 | – | – | 88.7% | – | 110 | 102% | 77 | – | 92.5% | 120 | 88.9% | 109 |
